Records with an inconclusive call do not appear. Entries that show only a call come without a potency. Calls of active or inactive are those of the source. Calls follow the shape of the full dose curve.
Tests used:
[1] = Cytotoxicity counterscreen for inhibitors of SARS-CoV-2 cell entry (AID 1645845); settings: outcome: dose series up to 57.1 µM unless noted; also: nearly all actives have a fitted effect of over 50% in size
In short: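 48 h compound treatment (after 1 h preincubation), HEK293-ACE2 cells, 37 C/5% CO2; ATP luminescence endpoint; normalized to cell wells and media blanks.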

[2] = Primary qHTS to identify inhibitors of SARS-CoV-2 cell entry (AID 1645846); settings: SARS-CoV-2 pseudovirus cell entry assay, luminescence; activity change, negative = inhibition: at 57.1 µM (top of the series) unless noted; also: nearly all actives have a fitted effect of over 45% in size
In short: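 Inhibition of spike-mediated entry was scored in human ACE2-transfected Expi293F cells. Particles were MLV-pseudotyped with Wuhan-Hu-1 S carrying a 19-aa C-terminal deletion; signal was luciferase after two days, scaled between spike PP and fusion-protein-free PP.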

[3] = VSVG counterscreen qHTS to identify inhibitors of SARS-CoV-2 cell entry (AID 1645847); also: nearly all actives have a fitted effect of over 65% in size
In short: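 Luminescence from a luciferase reporter, normalised to bald particle and VSV-G pseudotyped particle wells, is the read-out. Cells are HEK293 expressing human ACE2, exposed to compound 1 h before a 48 h particle infection at 37 °C.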
Potency is read from the fitted curve at half-maximal effect.

NS(=O)(=O)Oc1ccc2c3c(c(=O)oc2c1)CCCCC3
Potency [1]: inactive | Potency [2]: inactive

O=C(/C=C/c1ccc(/C=C/C(=O)Nc2ccc(C3=NCCN3)cc2)cc1)Nc1ccc(C2=NCCN2)cc1
activity change, negative = cytotoxicity [1]: -2.26% [at 5.25 µM] (inactive) | activity change, negative = inhibition [2]: -24.3% [at 5.25 µM]

C[C@]12CCCN1CC1=NNC(=O)c3cc(F)cc4[nH]c2c1c34
Potency [1]: inactive | activity change, negative = inhibition [2]: -15.3%

c1cn2cc(-c3ccc4cn[nH]c4c3)nc(Nc3ccc(N4CCOCC4)cc3)c2n1
Potency [1]: 2.82 µM (active) | activity change, negative = inhibition [2]: -27%

COC1CC(C(=O)c2ccc3c(N)ncc(-c4ccc(-c5cnn(C)c5)cc4)c3n2)C1 (stereo unspecified)
Potency [1]: inactive | Potency [2]: 8.91 µM (active) | Potency [3]: inactive

O=C(Nc1cccnc1)c1cc(-c2ccnc(F)c2)ccc1OCc1ccccc1
Potency [1]: inactive | activity change, negative = inhibition [2]: -5.26% | Potency [3]: inactive

CC(C)C(=O)OCC(=O)[C@@]12O[C@H](C3CCCCC3)O[C@@H]1C[C@H]1[C@@H]3CCC4=CC(=O)C=C[C@]4(C)[C@H]3[C@@H](O)C[C@@]12C
Potency [1]: inactive | activity change, negative = inhibition [2]: -13.1%

C=C1CCC[C@]2(C)C=C3OC(=O)C(C)=C3C[C@@H]12
Potency [1]: inactive | activity change, negative = inhibition [2]: -28.3%

C[C@H](Nc1nc(N[C@H](C)C(F)(F)F)nc(-c2cccc(Cl)n2)n1)C(F)(F)F
Potency [1]: inactive | activity change, negative = inhibition [2]: -8.78%

O=C(O)C1=CO[C@@H](O[C@@H]2O[C@H](CO)[C@@H](O)[C@H](O)[C@H]2O)[C@@H]2C(CO)=CC[C@H]12
Potency [1]: inactive | Potency [2]: inactive

CCc1c(-c2ccccc2C)nc2c(C#N)c[nH]n2c1=O
Potency [1]: inactive | activity change, negative = inhibition [2]: -14.3%

CC1(N)CCN(c2cccnc2NC(=O)c2nc(-c3ncccc3C(F)(F)F)cnc2N)CC1
Potency [1]: inactive | Potency [2]: 14.1 µM (active)

COc1nc(N)nc2c1ncn2C1OC(CO)C(O)C1O (stereo unspecified)
Potency [1]: inactive | activity change, negative = inhibition [2]: 1.29%

NC(CC1c2ccccc2Oc2ccccc21)(C(=O)O)C1CC1C(=O)O (stereo unspecified)
Potency [1]: inactive | activity change, negative = inhibition [2]: 4.33%

CC1(C)[C@@H](O)CC[C@]2(C)[C@H]3C(=O)C=C4[C@@H]5C[C@@](C)(C(=O)O)CC[C@]5(C)CC[C@@]4(C)[C@]3(C)CC[C@@H]12
Potency [1]: inactive | Potency [2]: inactive

CC(C)OC(=O)[C@H](C)N[P@](=O)(OC[C@H]1O[C@@H](n2ccc(=O)[nH]c2=O)[C@](C)(F)[C@@H]1O)Oc1ccccc1
Potency [1]: inactive | activity change, negative = inhibition [2]: -40% | Potency [3]: 30.4 µM (active)

O=C(O)c1ccc(CN2CCC(CN[C@@H]3C[C@H]3c3ccccc3)CC2)cc1
Potency [1]: inactive | Potency [2]: inactive

CN1CC[C@@H](NC(=O)Nc2ccc(C#N)cc2)C[C@@H]1c1nc2ccccc2[nH]1
Potency [1]: inactive | activity change, negative = inhibition [2]: -7.47% | Potency [3]: 24.1 µM (active)

CN[C@@H]1[C@@H](O)[C@@H](O[C@@H]2[C@@H](O)[C@H](O[C@H]3O[C@H](CN)[C@@H](O)[C@H](O)[C@H]3O)[C@@H](N)C[C@H]2NC(=O)C(O)CN)OC[C@]1(C)O (stereo partly specified)
Potency [1]: inactive | Potency [2]: inactive

CC(C)Cc1ccc([C@@H](C)C(=O)NS(C)(=O)=O)cc1
Potency [1]: inactive | activity change, negative = inhibition [2]: 3.55%

CC(Nc1ncnc2nc[nH]c12)c1cc2cccc(Cl)c2c(=O)n1-c1ccccc1 (stereo unspecified)
Potency [1]: inactive | activity change, negative = inhibition [2]: -36.2%

Cc1cc(C)cc(NC(=O)Cc2ccc(OC(C)(C)C(=O)O)cc2)c1
Potency [1]: inactive | Potency [2]: inactive

COC(=O)/C=C/C(=O)N(O)CCCCNCc1ccc(COC(=O)Nc2cccc3ccccc23)cc1
Potency [1]: inactive | activity change, negative = inhibition [2]: -27.1%

COc1ccc(COc2ccc(Cc3cnc(N)nc3N)cc2OC)cc1
Potency [1]: inactive | activity change, negative = inhibition [2]: -52.5% | Potency [3]: 6.81 µM (active)

CC(=O)N[C@H]1[C@H](O[C@@H]2c3ccc(c(Cl)c3)Oc3cc4cc(c3O[C@@H]3O[C@H](CO)[C@@H](O)[C@H](O)[C@H]3NC(=O)CCCCCCCC(C)C)Oc3ccc(cc3Cl)C[C@H]3NC(=O)[C@H](N)c5ccc(O)c(c5)Oc5cc(O)cc(c5)[C@H](NC3=O)C(=O)N[C@H]4C(=O)N[C@H]3C(=O)N[C@@H]2C(=O)N[C@@H](C(=O)O)c2cc(O)cc(O[C@H]4O[C@H](CO)[C@@H](O)[C@H](O)[C@@H]4O)c2-c2cc3ccc2O)O[C@H](CO)[C@@H](O)[C@@H]1O
Potency [1]: inactive | activity change, negative = inhibition [2]: -12.4%

NCC(=O)Nc1cncc(-c2nn3c(=O)cc(N4CCNCC4)nc3s2)c1
Potency [1]: inactive | activity change, negative = inhibition [2]: -55.5%

Nc1nc(F)nc2c1ncn2C1OC(COP(=O)(O)O)C(O)C1O (stereo unspecified)
Potency [1]: inactive | activity change, negative = inhibition [2]: -9.43%

Cc1ccc(-c2ccc3ncc4c(c3n2)n(C2CCN(C(=O)[C@H](C)O)CC2)c(=O)n4C)cn1
Potency [1]: inactive | activity change, negative = inhibition [2]: -95.8%

C[C@H]1CN(C2COC2)CCN1c1ccc(Nc2cc(-c3ccnc(N4CCn5c(cc6c5CC(C)(C)C6)C4=O)c3CO)cn(C)c2=O)nc1
Potency [1]: inactive | activity change, negative = inhibition [2]: -10.4%

O=C(Cc1ccccc1)Nc1nnc(CCSCCc2nnc(NC(=O)Cc3ccccc3)s2)s1
Potency [1]: inactive | Potency [2]: inactive

COc1cc2ncnc(Nc3cccc(Cl)c3F)c2cc1OC(=O)N1CCN(C)C[C@H]1C
Potency [1]: inactive | activity change, negative = inhibition [2]: -27.8%

Cc1cc(C)c(S(=O)(=O)N(CCc2cccc(Br)c2)Cc2ccc(-c3cccc(S(C)(=O)=O)c3)cc2)c(C)c1
Potency [1]: inactive | activity change, negative = inhibition [2]: -5.91%

CN(CCOc1ccc(-c2ccc3c(c2)OCO3)cc1C(C)(C)C)CC(=O)O
Potency [1]: inactive | activity change, negative = inhibition [2]: -18.5%

OC[C@H]1O[C@@H](S[C@@H]2O[C@H](CO)[C@H](O)[C@H](n3cc(-c4cccc(F)c4)nn3)[C@H]2O)[C@H](O)[C@@H](n2cc(-c3cccc(F)c3)nn2)[C@H]1O
Potency [1]: inactive | activity change, negative = inhibition [2]: 2.64%

NS(=O)(=O)c1ccc(Cc2c(-c3cccc(-c4ccccc4)c3)nn(-c3nc(C(=O)O)cs3)c2CC2CC2)cc1
Potency [1]: inactive | activity change, negative = inhibition [2]: -32.8% | Potency [3]: 8.57 µM (active)

COc1cc2c(Nc3ccc(Cl)c(Cl)c3F)ncnc2cc1OCC1C[C@@H]2CN(C)C[C@@H]2C1 (stereo partly specified)
Potency [1]: 31.6 µM (active) | Potency [2]: 15.8 µM (active)

Cc1[nH]c2ccc(F)cc2c1-c1nc2c3cccnc3c3ncccc3c2[nH]1
Potency [1]: inactive | activity change, negative = inhibition [2]: -96.1% [at 114 µM] | Potency [3]: 1.75 µM (active)

COc1ccccc1C(=O)Nc1cc2c(cc1N1CCCCC1)n(C)c(=O)n2C
Potency [1]: inactive | activity change, negative = inhibition [2]: -21.1%

COc1c(C)cc(NC(=O)c2nn(Cc3ccc(F)cc3)c3c2CN(C(=O)c2ccc[nH]2)C[C@]3(C)C(N)=O)cc1C
Potency [1]: inactive | Potency [2]: inactive

O=c1sn(-c2cccc3ccccc23)c(=O)n1Cc1ccccc1
Potency [1]: inactive | Potency [2]: inactive

O=C1Cc2cc(C(=O)NC3C[C@H]4CC[C@@H](C3)N4S(=O)(=O)CC3CCN(CCCC(F)(F)F)CC3)c(Cl)cc2N1 (stereo partly specified)
Potency [1]: inactive | activity change, negative = inhibition [2]: -20.5%

Cc1onc(-c2ccc(F)cc2)c1COc1ccc(C(=O)N2CCS(=O)(=O)CC2)cn1
Potency [1]: inactive | activity change, negative = inhibition [2]: -25.8%

— PubChem BioAssay (NCATS)
